Results filed as inconclusive are left out. A call without a number means that no potency is given here. Active and inactive are the calls of the source. Unless noted, calls follow the shape of the dose curve; as a rule, active = well fitted inhibition curve with a large enough effect; inconclusive = small, poorly fitted or top-dose-only effect; inactive = flat fitted curve, though single readings scatter.

Test [1] in a line: NCATS anti-infectives library activity on the primary C. elegans qHTS viability assay (AID 1745855; calls by dose curve). The procedure, abridged:
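Viability read-out is GFP fluorescence of PE254-GFP-FLuc C. elegans, measured by laser cytometry (488 nm) at day 0, 3 and 7. Ten L1 worms per well were incubated 7 days at 21 °C with compounds and bacterial capsules in S medium.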

Test [2] has as its target Glutathione peroxidase 1 (Homo sapiens) (UniProt P07203). Nature of the test: Primary qHTS Assay for Inhibitors of Recombinant Selenoprotein Glutathione Peroxidase 1 (GPX1) (AID 1845191). Also: nearly all actives have a fitted effect of over 65% in size. The procedure, abridged:
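Recombinant GPX1 (10 nM final) was preincubated with compound for 30 min at room temperature, then reacted with 1 mM GSH, 0.5 mM CHP, 0.5 mM NADPH and 100 nM glutathione reductase; NADPH fluorescence (340/450 nm) was read at 0 and 15 min.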

The target of test [3] is Phospholipid hydroperoxide glutathione peroxidase GPX4 (Homo sapiens) (UniProt P36969). Nature of the test: Primary qHTS Assay for Inhibitors of Recombinant Selenoprotein Glutathione Peroxidase 4 (GPX4) (AID 1845192). Also: nearly all actives have a fitted effect of over 65% in size. Also: potency is read from the fitted curve at half-maximal effect. Summed up: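 GR-coupled readout: 100 nM GR, 1 mM GSH, 0.5 mM NADPH; NADPH fluorescence (ex 340/em 450 nm) read at t=0 and after 15 min RT. GPX4 200 nM, preincubated 30 min with compound; substrate 0.5 mM CHP.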
Phospholipid hydroperoxide glutathione peroxidase GPX4 (Homo sapiens), sequence (P36969 whole entry, looked up): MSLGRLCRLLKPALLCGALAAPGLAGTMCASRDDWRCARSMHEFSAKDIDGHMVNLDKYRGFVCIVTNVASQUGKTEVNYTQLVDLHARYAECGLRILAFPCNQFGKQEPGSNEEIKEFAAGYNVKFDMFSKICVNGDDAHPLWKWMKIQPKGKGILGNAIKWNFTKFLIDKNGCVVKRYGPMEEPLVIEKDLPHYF
(In general: Quantitative high-throughput screening tests each substance at several concentrations.)

Test [4] has as its target Luciferin 4-monooxygenase (Photinus pyralis) (UniProt P08659). Nature of the test: Primary firefly luciferase (FLuc) qHTS assay for identification of artifact compounds. (AID 1845220). Also: series mostly up to about 54 µM; nearly all actives have a fitted effect of over 60% in size. Summed up: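 In this counter-screen for luciferase artifacts, test compounds met substrate (10 uM each luciferin and ATP) before 10 nM enzyme started the reaction. Light output was measured 5 min later.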

Glutathione peroxidase 1 (Homo sapiens), sequence (P07203 whole entry, looked up): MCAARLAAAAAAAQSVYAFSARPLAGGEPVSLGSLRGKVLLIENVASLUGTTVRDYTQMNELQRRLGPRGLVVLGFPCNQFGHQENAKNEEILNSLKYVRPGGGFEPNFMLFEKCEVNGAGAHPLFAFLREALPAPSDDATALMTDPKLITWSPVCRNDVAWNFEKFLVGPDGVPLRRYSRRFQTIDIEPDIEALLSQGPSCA

`COc1ccc2cc([C@H](C)C(=O)O)ccc2c1`: the Potency entry in test [1], in test [2], in test [3] and in test [4] was “inactive” throughout.
Regarding `CC1=C(C)C(=O)C(C(CCCCCC(=O)O)c2ccccc2)=C(C)C1=O` (configuration not stated), in test [2], the Potency result is “inactive”. Also, the Potency in test [3] was 11.2 µM (active).
As for `COC(=O)C1=C(C)NC(C)=C(C(=O)OCCCN2CCC(c3ccccc3)(c3ccccc3)CC2)C1c1cccc([N+](=O)[O-])c1` (configuration not stated), in test [2], the Potency result is “inactive”.
In the case of `O=C1NC(=O)C(c2ccccc2[N+](=O)[O-])=C1Nc1ccc(O)c(Cl)c1`, the Potency result in test [2] and in test [3] was “inactive” each time.
As for `Cc1ccc(C)c(OCCCC(C)(C)C(=O)O)c1`, the Potency result in test [2] and in test [3] was “inactive” throughout.
For the compound `CN(C)c1ccc(O)c2c1C[C@H]1C[C@H]3[C@H](N(C)C)C(=O)C(C(N)=O)=C(O)[C@@]3(O)C(=O)C1=C2O`, the Potency entry in test [2] was “inactive”.
As for `O=C(O)c1cccnc1Nc1cccc(C(F)(F)F)c1`, the Potency entry in test [2] and in test [3] was “inactive” each time.
As to `CCOC(=O)C1=C(O)C(=O)N(Cc2ccccc2)C1`, the Potency result in test [2] and in test [3] was “inactive” each time.
In the case of `S=c1nc[nH]c2nc[nH]c12`, the Potency entry in test [1], in test [2] and in test [3] was “inactive” each time.
As for `Cc1c(OCC(F)(F)F)ccnc1CS(=O)c1nc2ccccc2[nH]1` (configuration not stated), the Potency result in test [2] was “inactive”. For the same compound, the Potency in test [3] is 4.53 µM (active).
Turning to `Nc1nc(OCc2ccccc2)c2[nH]cnc2n1`, the Potency result in test [2] and in test [3] was “inactive” each time.
`Clc1ccc(C(Cn2ccnc2)OCc2ccc(Sc3ccccc3)cc2)c(Cl)c1` (configuration not stated): the Potency result in test [2] and in test [3] was “inactive” each time.
`CCOC(=O)c1c(C)n(C)c2ccc(O)cc12`: in test [2], the Potency result was “inactive”.
As for `CS(=O)(=O)OCCCCOS(C)(=O)=O`, the Potency entry in test [2] and in test [3] was “inactive” in each case.
On to `O=C(NCCO[N+](=O)[O-])c1cccnc1`, for which the Potency result in test [2] and in test [3] was “inactive” throughout.
With `CCN(CC)C(=S)SSC(=S)N(CC)CC`, the Potency result in test [2] and in test [3] was “inactive” in each case.

For the origin of these results see PubChem BioAssay (NCATS).
